For 8 sequences, binding signal results are on record in paper PMC7862700, “An all-to-all approach to the identification of sequence-specific readers for epigenetic DNA modifications on cytosine”.

Holding throughout (assay): DAPPL (digital affinity profiling via proximity ligation, sequencing); 10 mM Tris-HCl pH 7.5, 50 mM NaCl, 1 mM DTT, 4% glycerol, room temperature, 30 min; GST-TFs on glutathione beads, 16-mer random dsDNA library, 0.1% formaldehyde crosslink after washing; high values mean tight binding
Common to all, as to conditions: protein: recombinant; tags: N-terminal GST; dsDNA, one strand shown

The target in one experiment is T1, FLI1 (Homo sapiens, UniProt Q01543 1-452).
T1 sequence: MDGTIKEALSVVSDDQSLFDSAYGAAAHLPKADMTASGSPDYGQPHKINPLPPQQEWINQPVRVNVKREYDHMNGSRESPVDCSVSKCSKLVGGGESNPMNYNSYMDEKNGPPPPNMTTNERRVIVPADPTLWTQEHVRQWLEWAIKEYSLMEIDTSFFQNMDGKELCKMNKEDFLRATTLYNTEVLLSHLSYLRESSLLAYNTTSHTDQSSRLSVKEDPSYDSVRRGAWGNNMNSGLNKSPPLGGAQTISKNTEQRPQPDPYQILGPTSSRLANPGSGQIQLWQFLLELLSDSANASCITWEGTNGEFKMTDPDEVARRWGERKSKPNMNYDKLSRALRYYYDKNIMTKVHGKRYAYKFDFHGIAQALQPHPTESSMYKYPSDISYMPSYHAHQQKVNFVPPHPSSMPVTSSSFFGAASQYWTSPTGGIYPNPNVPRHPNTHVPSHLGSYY
The gist of the method: (§1)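 Pools were built from human transcription factors expressed in yeast as GST fusions, captured on glutathione beads and DNA-barcoded, along with a tag-only sample. Incubation with 200 nmole of a 16-mer random double-stranded DNA library lasted 30 min at room temperature in Tris/NaCl/DTT/glycerol buffer, and was followed by washing, 0.1% formaldehyde crosslinking, proximity ligation, PCR amplification and Illumina NextSeq500 sequencing. Binding signal is the quotient of each hexamer's read frequency for a factor and its frequency for the tag-only sample.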

In a further experiment the target is T2, ELK1 (Homo sapiens, UniProt P19419 1-428).
T2 sequence: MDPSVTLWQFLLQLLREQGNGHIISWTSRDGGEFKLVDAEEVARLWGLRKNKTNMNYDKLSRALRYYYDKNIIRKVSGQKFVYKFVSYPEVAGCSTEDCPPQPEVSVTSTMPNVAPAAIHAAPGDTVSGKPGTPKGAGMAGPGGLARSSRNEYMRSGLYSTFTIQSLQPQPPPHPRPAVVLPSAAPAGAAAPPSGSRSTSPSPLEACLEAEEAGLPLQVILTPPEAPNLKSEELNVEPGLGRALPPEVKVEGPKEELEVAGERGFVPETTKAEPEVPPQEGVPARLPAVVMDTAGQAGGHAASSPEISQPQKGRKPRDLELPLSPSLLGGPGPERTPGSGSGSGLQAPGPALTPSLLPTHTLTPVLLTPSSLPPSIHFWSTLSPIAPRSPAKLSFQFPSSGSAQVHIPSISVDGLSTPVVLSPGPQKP
The gist of the method: as §1

The target of the next experiment is T3, GABPA (Homo sapiens, UniProt Q06546 1-454).
T3 sequence: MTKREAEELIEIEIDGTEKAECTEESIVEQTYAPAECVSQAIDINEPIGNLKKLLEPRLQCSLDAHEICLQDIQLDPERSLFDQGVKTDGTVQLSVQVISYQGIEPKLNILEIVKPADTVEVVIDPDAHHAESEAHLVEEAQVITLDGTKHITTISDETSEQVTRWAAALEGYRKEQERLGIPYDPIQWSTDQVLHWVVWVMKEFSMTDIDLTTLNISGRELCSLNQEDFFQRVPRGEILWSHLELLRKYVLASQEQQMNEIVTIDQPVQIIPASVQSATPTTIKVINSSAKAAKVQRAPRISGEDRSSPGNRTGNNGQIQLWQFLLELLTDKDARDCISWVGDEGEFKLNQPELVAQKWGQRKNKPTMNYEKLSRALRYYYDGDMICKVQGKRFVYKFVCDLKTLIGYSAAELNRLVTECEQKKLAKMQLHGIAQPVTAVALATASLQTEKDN
The gist of the method:
as §1

A further experiment addresses T4, ERG (Homo sapiens, UniProt P11308 1-479).
T4 sequence: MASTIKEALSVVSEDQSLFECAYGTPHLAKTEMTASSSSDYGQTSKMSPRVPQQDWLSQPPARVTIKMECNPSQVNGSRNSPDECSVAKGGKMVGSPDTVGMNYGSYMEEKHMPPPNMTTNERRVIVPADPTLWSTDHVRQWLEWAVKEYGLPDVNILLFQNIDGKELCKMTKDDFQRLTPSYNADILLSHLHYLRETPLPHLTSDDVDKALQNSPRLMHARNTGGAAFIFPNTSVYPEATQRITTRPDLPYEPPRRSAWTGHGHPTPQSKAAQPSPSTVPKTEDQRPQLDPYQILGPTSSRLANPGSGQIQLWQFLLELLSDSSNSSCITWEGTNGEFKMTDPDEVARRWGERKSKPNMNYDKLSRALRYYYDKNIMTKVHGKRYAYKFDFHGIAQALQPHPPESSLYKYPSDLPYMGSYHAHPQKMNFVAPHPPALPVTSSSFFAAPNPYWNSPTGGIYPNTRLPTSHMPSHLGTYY
The gist of the method:
as §1

The target in a further experiment is ELF1 (Homo sapiens, UniProt P32519 1-619). Summed up: as §1
In the next experiment the target is T5, EHF (Homo sapiens, UniProt Q9NZC4 1-300).
T5 sequence: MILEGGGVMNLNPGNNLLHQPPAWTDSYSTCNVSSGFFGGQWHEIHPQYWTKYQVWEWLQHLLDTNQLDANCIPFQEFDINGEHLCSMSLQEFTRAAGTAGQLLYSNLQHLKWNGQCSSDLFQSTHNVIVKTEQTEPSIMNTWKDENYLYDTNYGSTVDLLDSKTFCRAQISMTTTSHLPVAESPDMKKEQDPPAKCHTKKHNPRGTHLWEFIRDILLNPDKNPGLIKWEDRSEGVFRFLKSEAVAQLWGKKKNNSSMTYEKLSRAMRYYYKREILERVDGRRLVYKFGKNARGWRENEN
Summed up: as §1

The target of a further experiment is SPI1 (Homo sapiens, UniProt P17947 1-270). Summed up: as §1
The next experiment has as its target SPIB (Homo sapiens, UniProt Q01892 1-262). Summed up: as §1
For a further experiment, the target named is T6, ELK3 (Homo sapiens, UniProt P41970 1-407).
T6 sequence: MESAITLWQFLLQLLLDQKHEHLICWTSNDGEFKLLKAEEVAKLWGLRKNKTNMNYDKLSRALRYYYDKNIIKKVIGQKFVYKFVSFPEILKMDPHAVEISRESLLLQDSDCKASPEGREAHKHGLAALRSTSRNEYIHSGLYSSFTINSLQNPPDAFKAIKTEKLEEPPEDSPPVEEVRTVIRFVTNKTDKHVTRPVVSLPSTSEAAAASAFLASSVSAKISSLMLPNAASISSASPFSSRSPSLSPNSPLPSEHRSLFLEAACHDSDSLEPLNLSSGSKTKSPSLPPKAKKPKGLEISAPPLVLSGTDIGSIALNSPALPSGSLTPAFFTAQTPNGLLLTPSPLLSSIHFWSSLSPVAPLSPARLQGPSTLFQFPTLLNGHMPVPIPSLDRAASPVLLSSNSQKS
Summed up: as §1

Sequence of ELF1 (P32519 whole entry): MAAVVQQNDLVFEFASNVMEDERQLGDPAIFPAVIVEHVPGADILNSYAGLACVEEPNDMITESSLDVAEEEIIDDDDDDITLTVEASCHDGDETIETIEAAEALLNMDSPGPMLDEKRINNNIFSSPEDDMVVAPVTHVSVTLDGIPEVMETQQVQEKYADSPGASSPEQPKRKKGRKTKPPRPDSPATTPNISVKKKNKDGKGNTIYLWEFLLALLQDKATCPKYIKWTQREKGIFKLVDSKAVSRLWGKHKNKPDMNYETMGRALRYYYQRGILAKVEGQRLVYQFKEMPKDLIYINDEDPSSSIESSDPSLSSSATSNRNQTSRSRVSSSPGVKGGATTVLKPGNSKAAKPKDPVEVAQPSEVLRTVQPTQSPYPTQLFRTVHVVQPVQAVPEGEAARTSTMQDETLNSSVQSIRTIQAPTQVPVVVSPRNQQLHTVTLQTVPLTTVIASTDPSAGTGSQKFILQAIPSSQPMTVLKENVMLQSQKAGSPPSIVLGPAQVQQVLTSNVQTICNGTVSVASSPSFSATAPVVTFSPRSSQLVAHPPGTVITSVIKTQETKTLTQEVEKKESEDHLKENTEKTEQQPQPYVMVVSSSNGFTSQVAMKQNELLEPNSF
Sequence of SPIB (Q01892 whole entry): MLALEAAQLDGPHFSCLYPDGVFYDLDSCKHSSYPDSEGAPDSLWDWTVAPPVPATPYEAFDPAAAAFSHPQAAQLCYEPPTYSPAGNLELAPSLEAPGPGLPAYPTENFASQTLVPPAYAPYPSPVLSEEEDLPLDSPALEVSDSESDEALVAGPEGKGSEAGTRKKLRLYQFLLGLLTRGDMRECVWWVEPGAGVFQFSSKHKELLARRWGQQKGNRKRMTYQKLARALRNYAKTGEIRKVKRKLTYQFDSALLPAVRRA

As for CCCTTT, the binding signal was 1.47 fold enrichment (6-mer frequency, TF over GST control) with FLI1; 1.36 fold enrichment (6-mer frequency, TF over GST control) with ELK1; 1.51 fold enrichment (6-mer frequency, TF over GST control) with GABPA; 1.45 fold enrichment (6-mer frequency, TF over GST control) in the experiment with ERG; 1.36 fold enrichment (6-mer frequency, TF over GST control) with ELF1; 1.35 fold enrichment (6-mer frequency, TF over GST control) with EHF. Also, the binding signal with SPI1 was 1.96 fold enrichment (6-mer frequency, TF over GST control); with SPIB it was 1.49 fold enrichment (6-mer frequency, TF over GST control); in the experiment with ELK3, 1.43 fold enrichment (6-mer frequency, TF over GST control).

Regarding TGACCT, the binding signal was 1.75 fold enrichment (6-mer frequency, TF over GST control) with FLI1; 1.82 fold enrichment (6-mer frequency, TF over GST control) with ELK1; 1.81 fold enrichment (6-mer frequency, TF over GST control) with GABPA; 1.73 fold enrichment (6-mer frequency, TF over GST control) with ERG; 1.84 fold enrichment (6-mer frequency, TF over GST control) with ELF1; 1.86 fold enrichment (6-mer frequency, TF over GST control) with EHF. Further, the binding signal with SPI1 was 1.7 fold enrichment (6-mer frequency, TF over GST control); in the experiment with SPIB, 1.56 fold enrichment (6-mer frequency, TF over GST control); with ELK3, 1.6 fold enrichment (6-mer frequency, TF over GST control).

Regarding CCACAA, the binding signal with FLI1 is 1.2 fold enrichment (6-mer frequency, TF over GST control); with ELK1 it was 1.14 fold enrichment (6-mer frequency, TF over GST control); with GABPA, 1.25 fold enrichment (6-mer frequency, TF over GST control); with ERG, 1.09 fold enrichment (6-mer frequency, TF over GST control); with ELF1, 1.21 fold enrichment (6-mer frequency, TF over GST control); with EHF it was 1.08 fold enrichment (6-mer frequency, TF over GST control). The binding signal with SPI1 is 1.22 fold enrichment (6-mer frequency, TF over GST control); in the experiment with SPIB, 1.07 fold enrichment (6-mer frequency, TF over GST control); with ELK3 it was 1.34 fold enrichment (6-mer frequency, TF over GST control).

As to TTCATC, the binding signal is 1.36 fold enrichment (6-mer frequency, TF over GST control) in the experiment with FLI1; 1.28 fold enrichment (6-mer frequency, TF over GST control) in the experiment with ELK1; 1.29 fold enrichment (6-mer frequency, TF over GST control) with GABPA; 1.22 fold enrichment (6-mer frequency, TF over GST control) with ERG; 1.27 fold enrichment (6-mer frequency, TF over GST control) in the experiment with ELF1; 1.14 fold enrichment (6-mer frequency, TF over GST control) in the experiment with EHF. Further, the binding signal with SPI1 was 1.27 fold enrichment (6-mer frequency, TF over GST control); with SPIB it was 1.28 fold enrichment (6-mer frequency, TF over GST control); with ELK3, 1.32 fold enrichment (6-mer frequency, TF over GST control).

Take CGGTCT: the binding signal with FLI1 was 1.24 fold enrichment (6-mer frequency, TF over GST control); in the experiment with ELK1, 1.15 fold enrichment (6-mer frequency, TF over GST control); with GABPA, 1.1 fold enrichment (6-mer frequency, TF over GST control); with ERG it was 1.18 fold enrichment (6-mer frequency, TF over GST control); with ELF1, 1.15 fold enrichment (6-mer frequency, TF over GST control); in the experiment with EHF, 1.15 fold enrichment (6-mer frequency, TF over GST control). In addition, the binding signal with SPI1 is 1.13 fold enrichment (6-mer frequency, TF over GST control); with SPIB, 1.16 fold enrichment (6-mer frequency, TF over GST control); with ELK3 it was 1.18 fold enrichment (6-mer frequency, TF over GST control).

For CAAGCA, the binding signal in the experiment with FLI1 is 1.1 fold enrichment (6-mer frequency, TF over GST control); with ELK1, 1.1 fold enrichment (6-mer frequency, TF over GST control); in the experiment with GABPA it was 1.14 fold enrichment (6-mer frequency, TF over GST control); with ERG, 1.07 fold enrichment (6-mer frequency, TF over GST control); with ELF1, 1.18 fold enrichment (6-mer frequency, TF over GST control); in the experiment with EHF, 1.02 fold enrichment (6-mer frequency, TF over GST control). The binding signal with SPI1 is 1.07 fold enrichment (6-mer frequency, TF over GST control); in the experiment with SPIB, 1.06 fold enrichment (6-mer frequency, TF over GST control); in the experiment with ELK3, 1.1 fold enrichment (6-mer frequency, TF over GST control).

On to CCCACC, for which the binding signal in the experiment with FLI1 is 1.17 fold enrichment (6-mer frequency, TF over GST control); with ELK1, 1.26 fold enrichment (6-mer frequency, TF over GST control); with GABPA, 1.11 fold enrichment (6-mer frequency, TF over GST control); in the experiment with ERG, 1.15 fold enrichment (6-mer frequency, TF over GST control); in the experiment with ELF1, 1.15 fold enrichment (6-mer frequency, TF over GST control); in the experiment with EHF it was 1.2 fold enrichment (6-mer frequency, TF over GST control). In addition, the binding signal is 1.18 fold enrichment (6-mer frequency, TF over GST control) in the experiment with SPI1; 1.13 fold enrichment (6-mer frequency, TF over GST control) with SPIB; 1.16 fold enrichment (6-mer frequency, TF over GST control) in the experiment with ELK3.

With CACTCG, the binding signal with FLI1 is 1.1 fold enrichment (6-mer frequency, TF over GST control); in the experiment with ELK1, 1.26 fold enrichment (6-mer frequency, TF over GST control); with GABPA, 1.08 fold enrichment (6-mer frequency, TF over GST control); with ERG, 1.15 fold enrichment (6-mer frequency, TF over GST control); in the experiment with ELF1, 1.2 fold enrichment (6-mer frequency, TF over GST control); in the experiment with EHF, 1.18 fold enrichment (6-mer frequency, TF over GST control). Moreover, the binding signal with SPI1 is 1.01 fold enrichment (6-mer frequency, TF over GST control); with SPIB, 1.18 fold enrichment (6-mer frequency, TF over GST control); with ELK3, 1.2 fold enrichment (6-mer frequency, TF over GST control).
